Source: PubChem BioAssay
The list is not random: actives were taken first. Their share in the collection is about 11%.
Luciferase inh: Photinus pyralis luciferase inhibition | Potency, µM (titrated, usually from 115 µM), hits mostly inhibitors | purified P. pyralis luciferase, luminescence, biochemical | hit rate 2.5% among 76,000; also: nearly all actives have a fitted effect of over 65% in size
Target sequence (P08659 whole entry, looked up): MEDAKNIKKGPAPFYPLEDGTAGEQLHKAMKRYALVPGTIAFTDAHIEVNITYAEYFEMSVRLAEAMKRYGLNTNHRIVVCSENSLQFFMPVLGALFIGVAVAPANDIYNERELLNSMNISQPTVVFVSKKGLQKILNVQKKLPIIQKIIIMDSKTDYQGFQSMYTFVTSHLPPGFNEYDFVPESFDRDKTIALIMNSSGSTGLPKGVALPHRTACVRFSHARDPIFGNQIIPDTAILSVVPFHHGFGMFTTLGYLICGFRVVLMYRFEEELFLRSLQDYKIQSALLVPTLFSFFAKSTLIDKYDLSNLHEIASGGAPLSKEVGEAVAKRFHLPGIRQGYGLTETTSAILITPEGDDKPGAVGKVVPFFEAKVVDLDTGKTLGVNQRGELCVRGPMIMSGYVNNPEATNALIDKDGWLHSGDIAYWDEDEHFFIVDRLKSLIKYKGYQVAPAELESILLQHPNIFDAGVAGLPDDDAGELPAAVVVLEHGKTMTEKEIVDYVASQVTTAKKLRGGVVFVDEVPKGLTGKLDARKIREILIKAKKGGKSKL
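Luminescence read by CCD imaging after purified firefly luciferase (10nM final) was added to substrate buffer holding 10uM D-luciferin and 10uM ATP, pH 7.5, pre-dosed with compound.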
HEK cytotox: HEK 293 cell cytotoxicity; hit rate 6.6% among 94,000; HEK 293 viability, ATP luminescence (CellTiter-Glo), 48-72 h; Potency, µM (top dose mostly 115 µM), inactives show top-dose activity change, negative = cytotoxicity, actives largely listed as inhibitors; also: nearly all actives have a fitted effect of over 60% in size
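HEK 293 seeded at 250 cells/well receive compound via pintool. After 48 or 72 hr at 37 degree Celsius, 5% CO2 and 95% humidity, CellTiter-Glo is dispensed and luminescence read following 10 min at room temperature.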
hNpr1 antagonist: antagonists of human natriuretic peptide receptor Npr1. HEK293 hNpr1 GloSensor cGMP, ANP-stimulated luminescence. Potency, µM (top dose mostly 46.3 µM), for inactives: at the top dose activity change, negative = inhibition, usual class: inhibitors. hit rate 1.6% among 76,000; calls by dose curve; also: nearly all actives have a fitted effect of over 60% in size
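HEK293 cells stably expressing human Npr1 and cGMP GloSensor pGS-40F, loaded 2 h with 2% GloSensor reagent, given compound 30 min at room temperature. Luminescence read before and 20 min after 0.1 nM hNppA.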
NIH3T3 tox: NIH 3T3 cell cytotoxicity; hit rate 4.3% among 94,000; Potency, µM (top dose mostly 96.7 µM), for inactives: at the top dose activity change, negative = cytotoxicity, usual class: inhibitors; NIH 3T3 viability, CellTiter-Glo ATP luminescence, 48-72 h; AID 1345082; also: nearly all actives have a fitted effect of over 55% in size
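Cytotoxicity was measured by CellTiter-Glo ATP luminescence after 48 or 72 h compound exposure at 37 °C. Mouse NIH 3T3 fibroblasts were seeded at 400 cells/well and dosed by 23 nL pin transfer.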
Numbers without * were called inactive; i = inactive; ? = inconclusive; nt = not tested or not shown; ! = not confirmed by another sample; [ ] = another dose, or the depositor's remark. Unless noted, calls follow the shape of the dose curve; as a rule, active = well fitted curve in the direction sought with a large enough effect; inconclusive = small, poorly fitted or top-dose-only effect, or another doubt; inactive = no such curve, though single readings can be large; an effect the other way counts as inactive or inconclusive. % is scaled to controls: 0 for no effect and ±100 for the full control effect; potency is read from the fitted curve at half-maximal effect.

SMILES	Luciferase inh	HEK cytotox	hNpr1 antagonist	NIH3T3 tox
CCn1cc(-c2cc3c(cn2)CN(Cc2ccncc2)CCN3)cn1	?	?	-1%[70.6 µM]	-37%[138 µM]
O=C(C[C@H]1NC(=O)c2ccccc2NC1=O)Nc1nc(-c2ccc3c(c2)OCO3)cs1	i	?	-8%	-13%
O=C1NCN(Cc2ccc(Cl)cc2)C12CCN(Cc1cccnc1)CC2	i	?	18%	?
COc1ccc2c(c1)OC[C@@H]1CN(CC(C)(C)O)C(=O)CCN(C(=O)c3ccc(F)cc3)[C@H]21	nt	-10%	nt	?
C#CCNC(=O)c1nc(-c2cccnc2)c2cnccn12	i	?	13%[70.6 µM]	-22%[138 µM]
COCC(=O)N1CCN(c2nccc(Nc3ccccc3F)n2)CC1	nt	2%	nt	-20%
Cc1csc(NC(=O)[C@@H]2C[C@@H](c3cccc(C(F)(F)F)c3)N(Cc3cnn(C)c3)C2)n1	i	?	2%	?
O=C(C1CN(c2ccccc2)C(=O)N1)N1CCOCC1 (centres undefined)	i	-4%[172 µM]	0%[70.6 µM]	4%[138 µM]
Cc1c(CC(=O)NC(C)C)c2c(n1Cc1ccccc1F)CCCC2=O	45µM*	?	-7%	-4%
CCC(C)C(=O)N1CCC2(CC1)NCCc1c2[nH]c2ccccc12 (centres undefined)	i	-28%	1%	-23%
Cc1ccc(OC2(C(=O)NCC3COc4ccccc4O3)CCNCC2)cc1 (centres undefined)	i	35µM*	4%	32µM*
O=C(Cc1ccc(F)cc1)N1CCN(c2ccc3nnc(C4CC4)n3n2)CC1	nt	-27%	nt	?
CCOc1ccc(CN2CCC(CO)(Cc3ccccc3Cl)CC2)cc1	i	79µM*	2%	?
CC1(c2ccccc2)N(Cc2ccccc2)C(=O)OC12CCN(C(=O)COc1ccccc1)CC2 (centres undefined)	i	?	2%	28µM*
CCC1CCN(CC2(O)CCCN(Cc3cc(OC)ccc3F)C2=O)CC1 (centres undefined)	i	-32%	1%	-22%
CC1(c2ccccc2)N(Cc2cccnc2)C(=O)OC12CCN(C(=O)C1CCC1)CC2 (centres undefined)	i	-15%[172 µM]	0%[70.6 µM]	18µM*
CCCN(CC1CC1)C(=O)c1ccc2c(c1)C(O)CCCCCN2CCOC (centres undefined)	i	79µM*	-10%	?
Cc1noc(-c2nc(-c3cccc(Br)c3)no2)n1	?	?	-15%	0%
O=C(O)c1ccnc(-c2ccnc(NCC(O)c3ccccc3Cl)n2)c1 (centres undefined)	32µM*	i	2%	i
O=C(c1ccco1)N1CCC(n2cc(-c3nc(-c4ccccc4)no3)nn2)CC1	i	?	-2%	?
CCOc1ccc(Cc2nc(C3CC(=O)N(C4CCCCC4)C3)no2)cc1 (centres undefined)	i	?	-3%	-25%
O=C(Nc1ccccc1)N1CCC(OCCOc2cccnc2)CC1	nt	i	nt	-9%
O=C(c1nccc2ccccc12)N1CCc2c(nc(-c3ccccc3)[nH]c2=O)C1	i	25µM*	-4%	?
O=C(NCc1cccnc1Oc1ccc(F)cc1F)c1cc(C2CC2)[nH]n1	i	8.9µM*	-20%	?
O=C(Nc1ccc2ncnc(N3CCCCC3)c2c1)c1ccccc1Cl	i	?	-16%	?
SMILES	Luciferase inh	HEK cytotox	hNpr1 antagonist	NIH3T3 tox
COc1ccc(-c2ccc(C(=O)NC3CCOC3)cc2)nn1 (centres undefined)	nt	-27%[172 µM]	nt	-24%[138 µM]
Cc1ncsc1C(=O)N1CCC2(CC1)OC(=O)N(Cc1ccccc1)C2(C)c1cccnc1 (centres undefined)	i	i	4%	22µM*
CCNC(=O)N1Cc2[nH]cnc2C[C@H]1c1nc(-c2ccc(OC(F)(F)F)cc2)no1	?	?	2%[70.6 µM]	?
CC(C)CN(Cc1ccncc1)C1CN(C(=O)c2ccco2)C1	nt	-13%	nt	?
CNC(=O)c1c(-c2cnn(C)c2NCCc2ccccc2)noc1C	i	?	4%[70.6 µM]	-13%[138 µM]
COc1ccc(-c2noc(-c3cccn3CC(=O)Nc3cc(C)ccc3C)n2)cc1F	i	10%	1%	-3%
COc1ccc(-c2nc3c(C)cccc3cc2CN2CCC[C@H]2CO)cc1OC	i	?	-7%	?
COc1ccccc1NC(=O)Cn1c(=O)n(-c2ccc(F)cc2)c(=O)c2c1cc(C)n2C	i	45µM*	-9%	32µM*
O=C(NCC1CCN(c2cc(-c3ccc(Cl)cc3)[nH]n2)CC1)c1cc(C2CC2)[nH]n1	?	?	?	35µM*
COc1ccc(-c2onc(C)c2C(=O)NCc2c(OC)cc(OC)cc2OC)cc1	i	32µM*	-10%	?
COc1cc(OC)cc(C(=O)N2CCC3(CC2)N=C(c2ccccc2)NO3)c1	i	-5%	1%	i
Clc1cccc(CN2CC(CNc3cccnc3)C3(C2)CN(c2ccccc2)C3)c1 (centres undefined)	i	?	-20%[70.6 µM]	?
Cc1ccc(NC(=O)Cn2c(-c3ccc(Cl)cc3)nc(C)c(CCO)c2=O)cc1	i	32µM*	-2%	?
Cc1ccc(Nc2ccnc(N3CCN(C(=O)c4ccccc4C)CC3)n2)cc1	nt	40µM*	nt	35µM*
C#CCNC(=O)c1nc(-c2ccsc2)c2cnccn12	i	100µM*	0%[70.6 µM]	-21%[138 µM]
O=C(NCCCN1CCCC1=O)c1ccc(-c2ncc3cnc(-c4ccccc4)cn23)cc1	i	-30%	-2%	?
CC(C)NC(=O)c1cnc2c(c1)N(C(=O)Cc1cn(C)c3ccccc13)CCC2	i	?	3%[70.6 µM]	?
Cc1ccc(-c2cc(O)c3c(c2)CNCCO3)s1	?	-5%	0%	1%
CC(C)OCCCNc1ncnc2c1CN(C1CCCC1)C(=O)CN2C	nt	-17%	nt	-27%
Cc1cccc(CNCc2ccccc2OCC(O)CN2CCSCC2)c1 (centres undefined)	i	?	?	?
Cc1ccc2nc(CO[C@H]3CN(Cc4ccc(C(=O)O)cc4)C[C@H]3F)[nH]c2c1	?	-5%[172 µM]	-1%[70.6 µM]	i
O=C(Cc1ccccc1)N1CCN(c2ccnc3ccnn23)CC1	nt	-4%[172 µM]	nt	?
COc1ccc(-c2cccc(C(=O)N3CCN(C(=O)c4ccc(C)cc4)CC3)c2)nn1	nt	?	nt	-23%
COc1ccc(-c2cccc(C(=O)NCCCc3ccccc3)c2)nn1	nt	79µM*	nt	?
CC(C)c1ccc(CC(=O)N2CCCc3ncc(C(=O)Nc4cccc(C(F)(F)F)c4)cc32)cc1	i	32µM*	-27%	?
COCCNC(=O)[C@@H](C)C1CC[C@@]2(C)Cc3sc(NC(=O)CN(C)C)nc3[C@@H](C)[C@@H]2[C@H]1O (some centres undefined)	20µM*	-18%	-9%	1%
Cn1ccnc1CN1CCOc2cc([S+](=O)([O-])Nc3ccccc3)ccc2C1	i	112µM*	-20%[70.6 µM]	-23%[138 µM]
CC(C)(C)c1ccc(-c2noc(CNC(=O)CN3C(=O)CNC3=O)n2)cc1	18µM*	-1%	-3%	-6%
